In the supplement of paper PMC8975748:
Where a name gives a salt, the structure may show the parent alone.

test system: Saccharomyces cerevisiae BY4741 SeMeCo community; assay: z-score of subpopulation abundance vs DMSO median, subpopulation auxotrophic for HUM; higher = larger share of this subpopulation than in DMSO controls; conditions: 10 µM; 24 h; SM minimal medium; subpopulation (auxotrophy): HUM
Procedure: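 Fluorescent four-plasmid SeMeCo (self-establishing metabolically cooperating S. cerevisiae BY4741 community; plasmids pH-mRuby2, pL-mWasabi, pU-eCFP, pM-TagRFP657) was grown 24 h in minimal SM medium with each Selleck FDA-approved drug at 10 µM in 384-well plates. Cells were fixed and imaged by high-content confocal microscopy. For each auxotrophic subpopulation (and the prototroph), a z-score gives the deviation from the DMSO vehicle-control population median.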

Compared with CCC1=C[C@H]2CN3CCc4c([nH]c5ccccc45)[C@](C(=O)OC)(C2)[C@H]13 [Catharanthine], CC[C@H]1CN2CC[C@]3(C(=O)Nc4ccccc43)[C@@H]2C[C@@H]1/C(=C\OC)C(=O)OC [Rhynchophylline] is higher in “z-score of subpopulation abundance” value: 0.29 for the first, 0.73 for the second.

Compared with Oc1cccc2cccnc12 [8-Hydroxyquinoline], NCC(O)c1ccc(O)cc1 (racemic) [(+,-)-Octopamine HCl] is higher in “z-score of subpopulation abundance” value: -0.54 for the first, -0.21 for the second.

First: Cc1cc(C(C#N)c2ccc(Cl)cc2)c(Cl)cc1NC(=O)c1cc(I)cc(I)c1O (stereo not given) [Closantel]
Second: Oc1cc(Cl)ccc1Oc1ccc(Cl)cc1Cl [Triclosan]
The “z-score of subpopulation abundance” value of the first is higher: 0.04 for the first, -1.9 for the second.

Compared with CC(C)=CCOc1c2occc2cc2ccc(=O)oc12 [Imperatorin], CCOC(=O)Nc1ccc(NCc2ccc(F)cc2)cc1N [Retigabine 2HCl] is higher in “z-score of subpopulation abundance” value: -1.03 for the first, 0.72 for the second.

Going from Nc1ccncc1 [4-Aminopyridine] to COc1ccc2[nH]cc(CCN)c2c1 [5-Methoxytryptamine], the “z-score of subpopulation abundance” value rises from -0.37 to 0.46.

Compared with C[N+]1(C)[C@@H]2C[C@@H](OC(=O)[C@H](CO)c3ccccc3)C[C@H]1[C@@H]1O[C@@H]12 [Methscopolamine], CN1[C@@H]2C[C@@H](OC(=O)[C@H](CO)c3ccccc3)C[C@H]1[C@@H]1O[C@@H]12 [Scopolamine HBr trihydrate] is lower in “z-score of subpopulation abundance” value: 0.63 for the first, -0.05 for the second.

Going from C#C[C@]1(O)C=C[C@H]2[C@@H]3CCC4=CC(=O)CC[C@@H]4[C@H]3CC[C@@]21CC [Gestodene] to C=CC[C@]1(O)CC[C@H]2[C@@H]3CCC4=CC(=O)CCC4=C3C=C[C@@]21C [Altrenogest], the “z-score of subpopulation abundance” value falls from -0.17 to -0.44.

First: O=c1cccc2n1C[C@@H]1CNC[C@H]2C1 [Cytisine]
Second: CN1[C@@H]2CC[C@H]1C[C@@H](OC(=O)C(CO)c1ccccc1)C2 (stereo not given in full) [Atropine sulfate monohydrate]
The “z-score of subpopulation abundance” value of the first is lower: -0.61 for the first, -0.27 for the second.

Compared with CC(C)N(CCC(C(N)=O)(c1ccccc1)c1ccccn1)C(C)C (stereo not given) [Disopyramide], CCN(CC)CCOC(=O)C(O)(c1ccccc1)c1ccccc1 [Benactyzine hydrochloride] is higher in “z-score of subpopulation abundance” value: -0.19 for the first, 0.98 for the second.

Compared with COc1ccc(C(CN(C)C)C2(O)CCCCC2)cc1 (stereo not given) [Venlafaxine], COc1ccc2c(c1)[C@]13CCCC[C@@H]1[C@H](C2)N(C)CC3 [Dextromethorphan hydrobromide hydrate] is lower in “z-score of subpopulation abundance” value: 0.51 for the first, 0.2 for the second.

Going from Nc1nc(N)nc(NC2CC2)n1 [Cyromazine] to CN1C(=O)COc2c(C(=O)NC3CN4CCC3CC4)cc(Cl)cc21 (stereo not given) [Azasetron HCl], the “z-score of subpopulation abundance” value rises from -0.23 to 0.35.

Compared with CCN(C)C(=O)Oc1cccc([C@H](C)N(C)C)c1 [Rivastigmine Tartrate], CN(C)C(=O)Oc1cccc([N+](C)(C)C)c1 [Neostigmine Bromide] is higher in “z-score of subpopulation abundance” value: -0.85 for the first, -0.37 for the second.

Going from CN(C)[C@@H]1C(=O)C(C(N)=O)=C(O)[C@@]2(O)C(=O)C3=C(O)c4c(O)ccc(Cl)c4[C@@](C)(O)[C@H]3C[C@@H]12 [Chlortetracycline HCl] to CN(C)[C@@H]1C(=O)C(C(N)=O)=C(O)[C@@]2(O)C(=O)C3=C(O)c4c(O)cccc4[C@@](C)(O)[C@H]3C[C@@H]12 [Tetracycline HCl], the “z-score of subpopulation abundance” value rises from 0.05 to 0.07.

First: CCCCCCCCCCCCCCCC[n+]1ccccc1 [Cetylpyridinium Chloride]
Second: CC[N+](C)(CC)CCOC(=O)C(O)(c1ccccc1)c1ccccc1 [Methylbenactyzine Bromide]
The “z-score of subpopulation abundance” value of the first is higher: 20.2 for the first, -0.8 for the second.

First: CCN(C)C(=O)Oc1cccc([C@H](C)N(C)C)c1 [Rivastigmine]
Second: C=C(C)[C@H]1Cc2c(ccc3c2O[C@@H]2COc4cc(OC)c(OC)cc4[C@@H]2C3=O)O1 [Rotenone (Barbasco)]
The “z-score of subpopulation abundance” value of the first is lower: 0.66 for the first, 0.94 for the second.

Compared with CC[C@@H](C(N)=O)N1CCCC1=O [Levetiracetam], NC(=O)CN1CCCC1=O [Piracetam] is higher in “z-score of subpopulation abundance” value: -0.12 for the first, 1.72 for the second.

Going from CC(C)(O)C(Cl)(Cl)Cl [Chlorobutanol] to O=[N+]([O-])C(Br)(CO)CO [Bronopol], the “z-score of subpopulation abundance” value falls from -0.45 to -0.53.

Compared with CN(C)[C@@H]1C(=O)C(C(N)=O)=C(O)[C@@]2(O)C(=O)C3=C(O)c4c(O)cccc4[C@@](C)(O)[C@H]3[C@H](O)[C@@H]12 [Oxytetracycline (Terramycin)], O=c1[nH]c2ccccc2n1CCCN1CCC(n2c(=O)[nH]c3cc(Cl)ccc32)CC1 [Domperidone] is higher in “z-score of subpopulation abundance” value: -0.11 for the first, 0.44 for the second.

First: O=C(O[C@H]1C[N+]2(CCCOc3ccccc3)CCC1CC2)C(O)(c1cccs1)c1cccs1 [Aclidinium Bromide]
Second: COc1cc2c(cc1OC)C1CC(=O)C(CC(C)C)CN1CC2 (stereo not given) [Tetrabenazine (Xenazine)]
The “z-score of subpopulation abundance” value of the first is higher: 0.22 for the first, -0.9 for the second.

Compared with CN(C)[C@@H]1C(=O)C(C(N)=O)=C(O)[C@@]2(O)C(=O)C3=C(O)c4c(O)cccc4[C@@](C)(O)[C@H]3[C@H](O)[C@@H]12 [Oxytetracycline Dihydrate], CNC1CC(N)C(O)C(OC2OC(CO)C(O)C3OC4(OC(C(N)CO)C(O)C(O)C4O)OC23)C1O (stereo not given) [Hygromycin B] is higher in “z-score of subpopulation abundance” value: -0.79 for the first, -0.41 for the second.
